Read-out in assay [1]: TIMP metallopeptidase inhibitor 1 (TIMP1), TIMP1 (gene 7076)
Description: BSK_hDFCGF_TIMP1: BioMAP Diversity Plus: hDFCGF Assay for TIMP metallopeptidase inhibitor 1 (TIMP1) Biomarker Activity (AID 2283062). The settings on record: primary human foreskin fibroblasts; actives raise or lower the signal. Put shortly: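 Primary human foreskin fibroblasts in the hDFCGF system were dosed with compound for 24 h, then TIMP-1 was measured by ELISA. Activity was fitted bidirectionally relative to DMSO control; parallel SRB staining assessed cytotoxicity.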

Read-out in assay [2]: Monokine induced gamma interferon (MIG), CXCL9 (gene 4283)
In words: BSK_hDFCGF_MIG: BioMAP Diversity Plus: hDFCGF Assay for Monokine induced gamma interferon (MIG) Biomarker Activity (AID 2283063). The settings on record: primary human foreskin fibroblasts; actives raise or lower the signal. Put shortly: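 ELISA read-out of MIG from primary human dermal fibroblasts 24 h post-dosing. Gain or loss of signal fitted bidirectionally, DMSO as baseline.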

Read-out in assay [3]: Matrix Metallopeptidase 1 (MMP1), MMP1 (gene 4312)
Description: BSK_hDFCGF_MMP1: BioMAP Diversity Plus: hDFCGF Assay for Matrix Metallopeptidase 1 (MMP1) Biomarker Activity (AID 2283064). The settings on record: primary human foreskin fibroblasts; actives raise or lower the signal. In a few lines:
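ELISA read-out of MMP1 from human foreskin fibroblasts (primary skin cells), 24 h post-dose. Gain or loss of signal was fitted bidirectionally versus DMSO negative control; cytotoxicity was checked by SRB in parallel cultures.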

Read-out in assay [4]: Plasminogen activator inhibitor-1 (PAI1), SERPINE1 (gene 5054)
Description: BSK_hDFCGF_PAI1: BioMAP Diversity Plus: hDFCGF Assay for Plasminogen activator inhibitor-1 (PAI1) Biomarker Activity (AID 2283066). The settings on record: primary human foreskin fibroblasts; actives raise or lower the signal. Put shortly:
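PAI-1 levels in human dermal foreskin fibroblasts were quantified by ELISA 24 h after dosing, with gain or loss analysed against DMSO. Overt cytotoxicity was checked by sulforhodamine B total-protein staining in parallel cultures.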

Read-out in assay [5]: Intercellular Adhesion Molecule 1 (ICAM1), ICAM1 (gene 3383)
In words: BSK_KF3CT_ICAM1: BioMAP Diversity Plus: KF3CT Assay for Intercellular Adhesion Molecule 1 (ICAM1) Biomarker Activity (AID 2283067). The settings on record: primary human keratinocytes with fibroblasts; actives raise or lower the signal. In a few lines: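 Human keratinocyte plus foreskin fibroblast primary co-culture was exposed to chemical for 24 h. ICAM-1 was then quantified by ELISA, and the data were fit bidirectionally against DMSO as the negative control and baseline.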

Read-out in assay [6]: Interferon-gamma inducible Protein 10 (IP10), CXCL10 (gene 3627)
Description: BSK_KF3CT_IP10: BioMAP Diversity Plus: KF3CT Assay for Interferon-gamma inducible Protein 10 (IP10) Biomarker Activity (AID 2283068). The settings on record: primary human keratinocytes with fibroblasts; actives raise or lower the signal. Put shortly: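 In a primary skin co-culture of keratinocytes and fibroblasts, IP-10 is quantified by ELISA at 24 h after dosing. SRB staining of parallel wells monitors overt toxicity. Curves are fitted both directions against DMSO.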

Assay [7] in a line: BSK_KF3CT_SRB: Viability Assessment in the BioMAP Diversity Plus: KF3CT Assay (AID 2283069).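 Further: read 24 h after compound addition.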 The settings on record: primary human keratinocytes with fibroblasts. In a few lines:
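SRB read-out at 560 nm (0.1% stain, TCA-fixed cells) gauges overt cytotoxicity in a human skin keratinocyte–fibroblast co-culture 24 h post-dosing. Signal change was fitted bidirectionally relative to DMSO control.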

Read-out in assay [8]: Interleukin-1 alpha (IL1a), IL1A (gene 3552)
Description: BSK_KF3CT_IL1a: BioMAP Diversity Plus: KF3CT Assay for Interleukin-1 alpha (IL1a) Biomarker Activity (AID 2283070). The settings on record: primary human keratinocytes with fibroblasts; actives raise or lower the signal. Put shortly: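 Primary skin co-culture (keratinocytes, foreskin fibroblasts), 24 h exposure; ELISA for IL-1a; bidirectional curve fit vs DMSO.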

Read-out in assay [9]: TIMP metallopeptidase inhibitor 2 (TIMP2), TIMP2 (gene 7077)
Description: BSK_KF3CT_TIMP2: BioMAP Diversity Plus: KF3CT Assay for TIMP metallopeptidase inhibitor 2 (TIMP2) Biomarker Activity (AID 2283071). The settings on record: primary human keratinocytes with fibroblasts; actives raise or lower the signal. Put shortly:
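TIMP-2 measured by ELISA at 24 h in human keratinocyte/fibroblast primary co-cultures exposed to chemicals. Both increases and decreases were fitted against DMSO. Parallel cultures were stained with SRB for total protein as an overt-cytotoxicity check.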

Read-out in assay [10]: Transforming growth factor beta 1 (TGFb1), TGFB1 (gene 7040)
Description: BSK_KF3CT_TGFb1: BioMAP Diversity Plus: KF3CT Assay for Transforming growth factor beta 1 (TGFb1) Biomarker Activity (AID 2283072). The settings on record: primary human keratinocytes with fibroblasts; actives raise or lower the signal. Put shortly: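 ELISA quantifies TGF-b1 at 24 h post-dose in a primary human skin co-culture of keratinocytes and fibroblasts, with gain or loss judged against DMSO. Parallel SRB total-protein staining flags overt cytotoxicity.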

Read-out in assay [11]: C-C motif chemokine 2 (Homo sapiens) (UniProt P13500)
Description: BSK_KF3CT_MCP1: BioMAP Diversity Plus: KF3CT Assay for Monocyte Chemoattractant Protein 1 (MCP1/CCL2) Biomarker Activity (AID 2283073). The settings on record: primary human keratinocytes with fibroblasts; actives raise or lower the signal. Put shortly:
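Human keratinocyte plus foreskin fibroblast primary co-culture exposed to chemical for 24 h. MCP-1 levels measured by ELISA. Bidirectional curve fitting relative to DMSO negative control as baseline.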

Read-out in assay [12]: urokinase plasminogen activator (uPA), PLAU (gene 5328)
Description: BSK_KF3CT_uPA: BioMAP Diversity Plus: KF3CT Assay for urokinase plasminogen activator (uPA) Biomarker Activity (AID 2283075). The settings on record: primary human keratinocytes with fibroblasts; actives raise or lower the signal. Put shortly: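 Skin co-culture (keratinocytes + foreskin fibroblasts), human primary; 24 h post-dose; uPA by ELISA; gain/loss fit vs DMSO baseline.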

Read-out in a further assay: CD40, CD40 (gene 958)
Description: BSK_LPS_CD40: BioMAP Diversity Plus: LPS Assay for CD40 Biomarker Activity (AID 2283076). The settings on record: primary human HUVEC with PBMC; actives raise or lower the signal. Put shortly:
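Primary human umbilical vein endothelial cells co-cultured with peripheral blood mononuclear cells, LPS-stimulated, were dosed with chemical and read 24 h later. CD40 levels were measured by ELISA and fitted bidirectionally against DMSO as negative control and baseline.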

Read-out in assay [13]: Interleukin-8 (IL8), CXCL8 (gene 3576)
Description: BSK_LPS_IL8: BioMAP Diversity Plus: LPS Assay for Interleukin-8 (IL8) Biomarker Activity (AID 2283078). The settings on record: primary human HUVEC with PBMC; actives raise or lower the signal. Put shortly: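 Human umbilical vein endothelial cells co-cultured with PBMC were stimulated with LPS; IL-8 levels were measured by ELISA 24 h after chemical dosing. Activity was fitted bidirectionally against DMSO as negative control and baseline.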

The nature of assay [14]: BSK_LPS_SRB: Viability Assessment in the BioMAP Diversity Plus: LPS Assay (AID 2283079).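 Further: total protein by sulforhodamine B absorbance as a cytotoxicity measure; measured one day after compound addition.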 The settings on record: primary human HUVEC with PBMC. In a few lines:
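Human umbilical vein endothelial cells co-cultured with PBMC (LPS system) were dosed for 24 h. Total protein was stained with 0.1% sulforhodamine B after 10% TCA fixation, read at 560 nm, and fitted bidirectionally against DMSO baseline.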

Read-out in assay [15]: Interleukin-1 alpha (IL1a), IL1A (gene 3552)
In words: BSK_LPS_IL1a: BioMAP Diversity Plus: LPS Assay for Interleukin-1 alpha (IL1a) Biomarker Activity (AID 2283080). The settings on record: primary human HUVEC with PBMC; actives raise or lower the signal. Put shortly: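 Human umbilical vein endothelial cells co-cultured with peripheral blood mononuclear cells were LPS-stimulated and exposed to test chemicals for 24 h. IL-1 alpha was quantified by ELISA, with bidirectional curve fitting against DMSO as the negative control and baseline.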

Read-out in assay [16]: Monocyte Chemoattractant Protein-1 (MCP1), CCL2 (gene 6347)
In words: BSK_LPS_MCP1: BioMAP Diversity Plus: LPS Assay for Monocyte Chemoattractant Protein-1 (MCP1) Biomarker Activity (AID 2283081).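 On AC50: co-culture stimulated with LPS; secreted MCP-1 protein quantified by ELISA in culture supernatant.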 The settings on record: primary human HUVEC with PBMC; actives raise or lower the signal. In a few lines:
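HUVEC plus PBMC co-culture (human primary cells, LPS system) exposed to test chemical for 24 h; MCP-1 measured by ELISA. Bidirectional curve fitting against DMSO baseline; parallel SRB total-protein staining flags overt cytotoxicity.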

Read-out in assay [17]: Matrix Metallopeptidase 9 (MMP9), MMP9 (gene 4318)
Description: BSK_KF3CT_MMP9: BioMAP Diversity Plus: KF3CT Assay for Matrix Metallopeptidase 9 (MMP9) Biomarker Activity (AID 2283074). The settings on record: primary human keratinocytes with fibroblasts; actives raise or lower the signal. Put shortly: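 ELISA read-out of MMP-9 at 24 h post-dosing in a co-culture of human skin keratinocytes and foreskin fibroblasts. Gain or loss of signal was fitted in both directions against DMSO.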

Read-out in assay [18]: E-selectin (Homo sapiens) (UniProt P16581)
In words: BSK_LPS_Eselectin: BioMAP Diversity Plus: LPS Assay for Eselectin Biomarker Activity (AID 2283077). The settings on record: primary human HUVEC with PBMC; actives raise or lower the signal. Put shortly: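 Human umbilical vein endothelial cells co-cultured with peripheral blood mononuclear cells under LPS stimulation; E-selectin measured by ELISA 24 h after chemical dosing. Activity fitted bidirectionally against DMSO as negative control and baseline.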

As usually defined, the AC50 is the concentration at which the activity in the assay is half-maximal.

The source made the active and inactive calls. How the source made its calls: active means hit-call score of the fitted dose curve at least 0.9, where 1 is the maximum; inactive means score below 0.9.

E-selectin (Homo sapiens), sequence (P16581 whole entry, looked up): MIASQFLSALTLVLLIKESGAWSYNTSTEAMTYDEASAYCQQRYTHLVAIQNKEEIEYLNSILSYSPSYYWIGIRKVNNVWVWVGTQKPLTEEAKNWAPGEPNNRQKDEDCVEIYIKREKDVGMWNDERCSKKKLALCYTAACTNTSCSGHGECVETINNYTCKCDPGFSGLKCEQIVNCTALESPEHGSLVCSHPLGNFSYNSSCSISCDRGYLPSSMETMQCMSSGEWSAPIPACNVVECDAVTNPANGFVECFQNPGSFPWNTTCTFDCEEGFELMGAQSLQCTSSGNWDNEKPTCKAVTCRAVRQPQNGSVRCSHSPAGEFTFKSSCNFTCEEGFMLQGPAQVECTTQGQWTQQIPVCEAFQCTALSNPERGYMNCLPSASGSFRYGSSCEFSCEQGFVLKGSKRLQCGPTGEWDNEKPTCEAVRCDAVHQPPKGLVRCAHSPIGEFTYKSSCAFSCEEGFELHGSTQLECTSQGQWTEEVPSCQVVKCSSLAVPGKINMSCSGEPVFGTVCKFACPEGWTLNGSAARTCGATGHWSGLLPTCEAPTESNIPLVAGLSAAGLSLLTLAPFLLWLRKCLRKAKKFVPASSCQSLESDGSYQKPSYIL

Regarding `CC(C)(O)c1coc(S(=O)(=O)NC(=O)Nc2c3c(cc4c2CCC4)CCC3)c1`, the result in [1], in assay [2], in assay [3], in assay [4], in [5] and in assay [6] was inactive. Also, the result in assay [7], in assay [8], in [9], in assay [10], in assay [11] and in [12] was inactive. Also, the outcome is “inactive” with CD40, CD40 (gene 958); “inactive” in assay [14]; “inactive” in assay [15]; “inactive” in [16]. Further, the AC50 in assay [13] is 0.148 µM (active).
In the case of `CCOC(=O)COc1ccc2c(c1)CC(NCC(O)c1cccc(Cl)c1)CC2` (stereo not given), the AC50 in assay [1] is 28.8 µM (active); in assay [2] it was 26.8 µM (active); in assay [3], 33.9 µM (active); in assay [4], 31.7 µM (active); in the assay with CD40, CD40 (gene 958), 29 µM (active); in [13] it was 27.4 µM (active). Further, the AC50 in assay [14] was 28.4 µM (active); in assay [15], 18.3 µM (active); in assay [16] it was 29.2 µM (active). For the same molecule, the result in assay [5], in assay [6], in assay [8], in assay [9], in assay [10] and in assay [11] was inactive. For the same molecule, the result in [17], in assay [12] and in assay [18] was inactive.
As to `CCOCCO`, the outcome in assay [1], in assay [2], in [3], in [4], in [5] and in assay [6] was inactive. For the same molecule, the outcome in assay [8] was “inactive”; in assay [10], “inactive”; in assay [11], “inactive”; in assay [12], “inactive”; with CD40, CD40 (gene 958) it was “inactive”; in assay [13] it was “inactive”. Further, the outcome in assay [14], in assay [15] and in [16] was inactive.

Values taken from PubChem BioAssay (EPA / NIEHS).
